Experimental data from PubChem BioAssay (NCATS).
Records with an inconclusive call do not appear. Entries that show only a call come without a potency. Active and inactive are the calls of the source. The call rests on the fitted dose curve.
Potency means the concentration at half of the fitted maximal effect.

Assay: Confirmatory qHTS for activators (rescue) of SARS-CoV-2 Cytopathic Effect (CPE) (AID 1508606); further: nearly all actives have a fitted effect of over 70% in size
Conditions: Vero E6 SARS-CoV-2 CPE rescue, viability luminescence; series mostly up to 20 µM
For `CC(=O)O[C@@H]1C[C@H](O)[C@@]23CO[C@H](O)[C@]1(C)C2C[C@@H](O)[C@]1(C)C3C(=O)[C@H](OC(C)=O)[C@@]2(C)[C@H](c3ccoc3)C[C@H]3O[C@]321` (some centres undefined), the Potency was 1.06 µM (active). In the case of `C/C=C(\C)C(=O)O[C@H]1C=C(CO)C(=O)[C@H](OC(C)=O)[C@H]1C(C)C`, the Potency is reported as “inactive”. In the case of `O=C(O)c1ccc(CCCc2ccc(OCCc3ccc(F)cc3)cc2)o1`, the Potency is reported as “inactive”. In the case of `Cc1cc(CN)cc(C)c1NC(=O)c1ccc(-c2cc(Cl)ccc2Cl)o1`, the Potency is reported as 7.94 µM (active). With `CC(C)C[C@H](NC(=O)[C@H](Cc1ccccc1)NC(=O)OCc1ccccc1)C(=O)C=O` the Potency was 8.91 µM (active). For `COc1ccc(S(=O)(=O)N(CCO)c2ccccc2CN(C)C/C=C/c2ccc(Cl)cc2)cc1`, the Potency was 10 µM (active). For `CC(C)(O)CNc1ncc(-c2ccnc(Nc3ccncc3)n2)c(CC2CC2)n1`, the Potency was 1.12 µM (active). With `COc1ccc(CNC(=O)Nc2ncc([N+](=O)[O-])s2)cc1` the Potency was 7.94 µM (active). For `Cc1nc2ccc(-n3ncc(C(=O)c4cc5ccccc5[nH]4)c3N)cc2[nH]1`, the Potency was “inactive”. For `CC(C)c1ccc(NC(=O)C(c2ccccc2)N(C)C(=O)Cc2c[nH]c3ccccc23)cc1` (centres undefined), the Potency was 3.55 µM (active). In the case of `C[C@@H]1C[C@H](N)C[C@H](c2ccncc2NC(=O)c2ccc(F)c(-c3c(F)cccc3F)n2)C1`, the Potency is reported as 8.91 µM (active). With `CN(C)C(=O)NC1(c2ccccc2)CCN(CCC[C@]2(c3ccc(Cl)c(Cl)c3)CCCN(C(=O)c3ccccc3)C2)CC1` the Potency was “inactive”. In the case of `c1ccc(-c2cc(CCC3CCNCC3)c3ccccc3n2)cc1`, the Potency is reported as “inactive”. For `C[C@H]1CC[C@@]2(OC1)O[C@H]1CC3[C@@H]4CC[C@@H]5C[C@@H](O[C@@H]6O[C@H](CO)[C@@H](O[C@@H]7O[C@@H](C)[C@H](O)[C@@H](O)[C@H]7O)[C@H](O)[C@H]6O[C@@H]6O[C@H](CO)[C@@H](O)[C@H](O)[C@H]6O)CC[C@]5(C)C4CC[C@]3(C)[C@H]1[C@@H]2C` (some centres undefined), the Potency was “inactive”. For `OC1CCC(Oc2cccc3cnc(Nc4ccc5nc[nH]c5c4)nc23)CC1` (centres undefined), the Potency was 4.47 µM (active). With `Cc1cc(C)cc(-c2cnc3cc(Cl)c(-c4cccc(O)c4)cc3c2OCCCN)c1` the Potency was “inactive”. With `CN(CCCNC(=O)c1ccc2nc3c(c(Cl)c2c1)CCCC3)Cc1ccccc1` the Potency was 7.08 µM (active). With `Cn1c(NC[C@@H](N)Cc2ccccc2)nc(-c2ccncc2)c(-c2ccc3ccccc3c2)c1=O` the Potency was 6.31 µM (active). With `CC(=O)O/N=C1\C(=O)N(Cc2cc(Cl)ccc2Cl)c2ccc(Cl)cc21` the Potency was 7.94 µM (active). With `O=S(=O)(c1cccc2ccccc12)n1ccc2ccc(N3CCN4CCCC4C3)cc21` (centres undefined) the Potency was 11.2 µM (active). In the case of `COc1cc2ncnc(Sc3nnc(C)s3)c2cc1OC`, the Potency is reported as 3.98 µM (active). In the case of `COCCN1CCN(Cc2ccc(-c3n[nH]c4c3C(=O)c3c(NC(=O)NN5CCOCC5)cccc3-4)cc2)CC1`, the Potency is reported as 2.82 µM (active). For `Nc1nc2c(c(N3CC[C@@H](N)C3)n1)CCCc1ccccc1-2`, the Potency was 10 µM (active). For `COc1cc(N2CCN(C)CC2)ccc1Nc1nccc(-c2cn(C)c3cnccc23)n1`, the Potency was 8.91 µM (active). In the case of `O=C(O)/C=C/c1ccc(-c2ccc(O)c(C34CC5CC(CC(C5)C3)C4)c2)cc1`, the Potency is reported as “inactive”. For `O=S(=O)(NCC1CC1)c1ccc(Nc2nccc(N3CCCc4cc(O)ccc43)n2)cc1`, the Potency was 0.794 µM (active). With `C(=N\Nc1nc(Nc2ccccc2)nc(N2CCOCC2)n1)/c1c[nH]c2ccccc12` the Potency was 0.0898 µM (active). In the case of `Cc1nc(Nc2cnn(C3CCNCC3)c2)nc2c1N(C)C(=O)c1cc3ccccc3cc1N2C`, the Potency is reported as 10 µM (active). For `COc1ccc2cc(-c3cc(-c4cc(Cl)cc(Cl)c4)nn3C(C)c3ccc(C(=O)NCCC(=O)O)cc3)ccc2c1` (centres undefined), the Potency was “inactive”. In the case of `CC1(C)CCC(C)(C)c2cc(C#Cc3ccc(C(=O)O)cc3)ccc21`, the Potency is reported as “inactive”.

Assay: Cytotoxicity counterscreen for inhibitors of SARS-CoV-2 cell entry (AID 1645845); further: nearly all actives have a fitted effect of over 50% in size
Conditions: cell viability (SARS-CoV-2 entry assay cells); series mostly up to 57.1 µM
Summary of the method: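 48 h compound treatment (after 1 h preincubation), HEK293-ACE2 cells, 37 C/5% CO2; ATP luminescence endpoint; normalized to cell wells and media blanks.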
With `C/C(=N\NC(=O)c1cccc(S(=O)(=O)N2CCOCC2)c1)c1cc(Cl)ccc1O` the Potency was “inactive”. In the case of `O=C(O)c1ccc(CCCc2ccc(OCCc3ccc(F)cc3)cc2)o1`, the Potency is reported as “inactive”. In the case of `CC(C)C[C@H](NC(=O)[C@H](Cc1ccccc1)NC(=O)OCc1ccccc1)C(=O)C=O`, the Potency is reported as “inactive”. For `CC(C)(O)CNc1ncc(-c2ccnc(Nc3ccncc3)n2)c(CC2CC2)n1`, the Potency was 25.1 µM (active). For `Nc1nc(Nc2ccc3c(c2)CC[C@@H](N2CCCC2)CC3)nn1-c1cc2c(nn1)-c1ccccc1CCC2`, the Potency was “inactive”. With `Nc1nc(OC(c2ccc(-c3cccc(F)c3)cc2)C(F)(F)F)cc(-c2ccc(C[C@H](N)C(=O)O)cc2)n1` (some centres undefined) the Potency was “inactive”. In the case of `Cn1cc(-c2ccc(-c3cncc(Cl)c3N3CCC4(CCNC4=O)CC3)cc2)cn1`, the Potency is reported as “inactive”. In the case of `c1ccc(-c2cc(CCC3CCNCC3)c3ccccc3n2)cc1`, the Potency is reported as “inactive”. With `O=C1NC(=O)/C(=C\c2ccc(-c3ccc(F)cc3)o2)S1` the Potency was “inactive”. In the case of `Cn1c(NC[C@@H](N)Cc2ccccc2)nc(-c2ccncc2)c(-c2ccc3ccccc3c2)c1=O`, the Potency is reported as “inactive”. In the case of `CC(=O)O/N=C1\C(=O)N(Cc2cc(Cl)ccc2Cl)c2ccc(Cl)cc21`, the Potency is reported as “inactive”. With `COCCNCc1ccc(-c2cc3nccc(Oc4ccc(NC(=O)C5(C(=O)Nc6ccc(F)cc6)CC5)cc4F)c3s2)nc1` the Potency was “inactive”. In the case of `c1ccc(-c2ccc(CNc3nc(-c4ccccn4)nnc3-c3ccccc3)cc2)cc1`, the Potency is reported as 14.1 µM (active). For `COc1cc(N2CCN(C)CC2)ccc1Nc1nccc(-c2cn(C)c3cnccc23)n1`, the Potency was “inactive”.
